Experimental findings from publication PMC7862700, “An all-to-all approach to the identification of sequence-specific readers for epigenetic DNA modifications on cytosine” are described below.

Test in all cases: DAPPL (digital affinity profiling via proximity ligation, sequencing); 10 mM Tris-HCl pH 7.5, 50 mM NaCl, 1 mM DTT, 4% glycerol, room temperature, 30 min; GST-TFs on glutathione beads, 16-mer random dsDNA library, 0.1% formaldehyde crosslink after washing; high values mean tight binding
For one test, the target named is T1, FLI1 (Homo sapiens, UniProt Q01543 1-452).
T1 sequence: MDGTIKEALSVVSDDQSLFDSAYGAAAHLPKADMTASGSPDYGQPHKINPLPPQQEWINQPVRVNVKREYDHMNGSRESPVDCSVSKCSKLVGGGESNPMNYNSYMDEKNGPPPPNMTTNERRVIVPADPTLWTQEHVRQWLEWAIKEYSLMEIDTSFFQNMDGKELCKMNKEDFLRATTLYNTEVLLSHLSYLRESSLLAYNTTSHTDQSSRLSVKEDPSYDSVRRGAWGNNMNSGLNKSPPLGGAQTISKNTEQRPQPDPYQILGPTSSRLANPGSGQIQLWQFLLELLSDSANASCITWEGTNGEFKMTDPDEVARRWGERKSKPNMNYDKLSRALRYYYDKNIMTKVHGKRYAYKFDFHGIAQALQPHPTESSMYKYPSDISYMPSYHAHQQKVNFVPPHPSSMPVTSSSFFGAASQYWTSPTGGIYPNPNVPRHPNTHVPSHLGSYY
The conditions noted are these: protein: recombinant; tags: N-terminal GST; dsDNA, one strand shown. Summed up: (§1)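 Pools were built from human transcription factors expressed in yeast as GST fusions, captured on glutathione beads and DNA-barcoded, along with a tag-only sample. Incubation with 200 nmole of a 16-mer random double-stranded DNA library lasted 30 min at room temperature in Tris/NaCl/DTT/glycerol buffer, and was followed by washing, 0.1% formaldehyde crosslinking, proximity ligation, PCR amplification and Illumina NextSeq500 sequencing. Binding signal is the quotient of each hexamer's read frequency for a factor and its frequency for the tag-only sample.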

For another test, the target named is T2, ELK1 (Homo sapiens, UniProt P19419 1-428).
T2 sequence: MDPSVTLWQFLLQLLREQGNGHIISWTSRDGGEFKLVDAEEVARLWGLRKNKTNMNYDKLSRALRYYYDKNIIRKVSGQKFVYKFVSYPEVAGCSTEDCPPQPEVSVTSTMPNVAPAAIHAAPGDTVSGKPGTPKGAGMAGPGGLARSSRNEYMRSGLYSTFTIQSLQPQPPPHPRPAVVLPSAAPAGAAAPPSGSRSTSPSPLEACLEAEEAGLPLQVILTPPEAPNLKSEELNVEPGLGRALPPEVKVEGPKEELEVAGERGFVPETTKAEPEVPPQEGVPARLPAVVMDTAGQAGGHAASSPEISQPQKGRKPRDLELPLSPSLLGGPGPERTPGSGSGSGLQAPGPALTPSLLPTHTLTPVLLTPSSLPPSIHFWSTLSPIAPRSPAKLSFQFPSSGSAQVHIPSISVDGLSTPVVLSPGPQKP
The conditions noted are these: protein: recombinant; tags: N-terminal GST; dsDNA, one strand shown. The essentials:
as §1

The next test deals with T3, GABPA (Homo sapiens, UniProt Q06546 1-454).
T3 sequence: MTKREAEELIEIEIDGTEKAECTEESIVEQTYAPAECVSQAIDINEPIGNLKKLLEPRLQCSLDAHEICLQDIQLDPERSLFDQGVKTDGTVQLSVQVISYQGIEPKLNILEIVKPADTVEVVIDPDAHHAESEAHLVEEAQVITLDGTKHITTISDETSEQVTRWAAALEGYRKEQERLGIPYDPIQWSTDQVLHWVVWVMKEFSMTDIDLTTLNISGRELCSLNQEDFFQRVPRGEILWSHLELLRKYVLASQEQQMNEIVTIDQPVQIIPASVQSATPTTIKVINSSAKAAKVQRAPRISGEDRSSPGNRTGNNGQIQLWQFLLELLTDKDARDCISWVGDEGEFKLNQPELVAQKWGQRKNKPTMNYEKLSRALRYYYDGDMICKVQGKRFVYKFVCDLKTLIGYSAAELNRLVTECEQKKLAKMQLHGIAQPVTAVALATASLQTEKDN
The conditions noted are these: protein: recombinant; tags: N-terminal GST; dsDNA, one strand shown. The essentials:
as §1

A further test concerns the target T4, ERG (Homo sapiens, UniProt P11308 1-479).
T4 sequence: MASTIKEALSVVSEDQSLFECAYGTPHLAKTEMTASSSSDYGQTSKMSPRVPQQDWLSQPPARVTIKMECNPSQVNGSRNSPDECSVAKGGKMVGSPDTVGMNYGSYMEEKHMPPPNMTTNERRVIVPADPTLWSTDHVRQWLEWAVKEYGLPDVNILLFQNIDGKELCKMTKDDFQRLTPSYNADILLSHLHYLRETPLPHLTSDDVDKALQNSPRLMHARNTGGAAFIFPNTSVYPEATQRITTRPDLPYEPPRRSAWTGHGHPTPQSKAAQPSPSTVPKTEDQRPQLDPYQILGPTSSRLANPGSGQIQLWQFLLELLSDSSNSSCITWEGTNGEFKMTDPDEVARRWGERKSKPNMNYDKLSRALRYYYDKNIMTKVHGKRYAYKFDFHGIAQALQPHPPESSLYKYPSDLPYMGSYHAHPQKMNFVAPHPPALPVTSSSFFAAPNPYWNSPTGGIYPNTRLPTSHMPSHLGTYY
The conditions noted are these: protein: recombinant; tags: N-terminal GST; dsDNA, one strand shown. The essentials: as §1

A further test deals with ELF1 (Homo sapiens, UniProt P32519 1-619). The conditions noted are these: protein: recombinant; tags: N-terminal GST; dsDNA, one strand shown. Summed up: as §1
The next test deals with T5, EHF (Homo sapiens, UniProt Q9NZC4 1-300).
T5 sequence: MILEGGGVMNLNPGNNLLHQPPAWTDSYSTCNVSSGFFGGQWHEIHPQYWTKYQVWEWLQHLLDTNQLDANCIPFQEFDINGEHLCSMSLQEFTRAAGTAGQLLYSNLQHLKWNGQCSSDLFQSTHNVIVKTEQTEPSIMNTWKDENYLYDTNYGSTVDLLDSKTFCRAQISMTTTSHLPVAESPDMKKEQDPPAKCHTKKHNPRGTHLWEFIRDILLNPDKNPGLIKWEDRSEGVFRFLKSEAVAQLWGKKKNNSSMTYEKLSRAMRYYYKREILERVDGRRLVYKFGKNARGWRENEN
The conditions noted are these: protein: recombinant; tags: N-terminal GST; dsDNA, one strand shown. Summed up:
as §1

The target in a further test is SPI1 (Homo sapiens, UniProt P17947 1-270). The conditions noted are these: protein: recombinant; tags: N-terminal GST; dsDNA, one strand shown. Summed up: as §1
The target of another test is SPIB (Homo sapiens, UniProt Q01892 1-262). The conditions noted are these: protein: recombinant; tags: N-terminal GST; dsDNA, one strand shown. The essentials: as §1
A further test concerns the target T6, ELK3 (Homo sapiens, UniProt P41970 1-407).
T6 sequence: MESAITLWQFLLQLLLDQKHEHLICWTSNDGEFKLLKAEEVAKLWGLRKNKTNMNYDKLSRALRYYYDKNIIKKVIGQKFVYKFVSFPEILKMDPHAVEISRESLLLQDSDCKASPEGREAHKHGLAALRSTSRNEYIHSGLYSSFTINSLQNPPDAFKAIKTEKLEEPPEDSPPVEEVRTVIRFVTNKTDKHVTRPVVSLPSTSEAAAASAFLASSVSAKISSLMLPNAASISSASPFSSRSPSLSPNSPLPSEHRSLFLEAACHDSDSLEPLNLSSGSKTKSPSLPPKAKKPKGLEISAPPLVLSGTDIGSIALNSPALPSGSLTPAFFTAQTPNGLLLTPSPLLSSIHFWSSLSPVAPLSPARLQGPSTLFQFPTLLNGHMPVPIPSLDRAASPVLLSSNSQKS
The conditions noted are these: protein: recombinant; tags: N-terminal GST; dsDNA, one strand shown. The essentials: as §1

The target in another test is T7, FEV (Homo sapiens, UniProt Q99581 1-238).
T7 sequence: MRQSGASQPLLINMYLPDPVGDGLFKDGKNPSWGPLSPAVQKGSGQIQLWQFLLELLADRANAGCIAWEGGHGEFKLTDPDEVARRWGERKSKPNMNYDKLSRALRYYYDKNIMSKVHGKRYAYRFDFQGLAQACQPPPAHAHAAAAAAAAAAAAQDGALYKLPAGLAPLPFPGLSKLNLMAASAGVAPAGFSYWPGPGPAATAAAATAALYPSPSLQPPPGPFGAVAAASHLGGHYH
The conditions noted are these: protein: recombinant; tags: N-terminal GST; dsDNA, one strand shown. The essentials:
as §1

The target in another test is ETV5 (Homo sapiens, UniProt P41161 1-510). The conditions noted are these: protein: recombinant; tags: N-terminal GST; dsDNA, one strand shown. Summed up: as §1
Another test deals with HSF1 (Homo sapiens, UniProt Q00613 1-529). The conditions noted are these: protein: recombinant; tags: N-terminal GST; chain copies: 3; dsDNA, one strand shown. Summed up:
as §1

The next test concerns the target T8, SPIC (Homo sapiens, UniProt Q8N5J4 1-248).
T8 sequence: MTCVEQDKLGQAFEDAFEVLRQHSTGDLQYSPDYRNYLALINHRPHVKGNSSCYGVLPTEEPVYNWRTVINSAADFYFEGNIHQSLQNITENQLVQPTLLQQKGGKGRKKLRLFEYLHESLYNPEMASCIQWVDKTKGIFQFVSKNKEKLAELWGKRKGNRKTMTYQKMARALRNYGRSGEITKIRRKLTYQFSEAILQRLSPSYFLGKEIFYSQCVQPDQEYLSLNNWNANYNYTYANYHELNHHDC
The conditions noted are these: protein: recombinant; tags: N-terminal GST; dsDNA, one strand shown. Summed up:
as §1

The next test has as its target ELF4 (Homo sapiens, UniProt Q99607 1-663). The conditions noted are these: protein: recombinant; tags: N-terminal GST; dsDNA, one strand shown. The essentials: as §1
Another test deals with T9, ELK4 (Homo sapiens, UniProt P28324-2 1-405).
T9 sequence: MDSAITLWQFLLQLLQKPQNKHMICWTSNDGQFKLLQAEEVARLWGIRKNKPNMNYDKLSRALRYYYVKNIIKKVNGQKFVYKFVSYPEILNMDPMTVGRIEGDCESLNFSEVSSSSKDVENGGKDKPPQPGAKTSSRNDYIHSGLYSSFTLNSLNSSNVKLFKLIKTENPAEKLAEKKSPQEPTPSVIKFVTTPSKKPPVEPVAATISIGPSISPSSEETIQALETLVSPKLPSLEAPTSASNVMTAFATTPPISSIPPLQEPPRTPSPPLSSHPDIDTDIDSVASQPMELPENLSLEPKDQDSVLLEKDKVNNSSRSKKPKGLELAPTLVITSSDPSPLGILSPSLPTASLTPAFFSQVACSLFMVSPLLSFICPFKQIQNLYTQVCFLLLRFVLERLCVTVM
The conditions noted are these: protein: recombinant; tags: N-terminal GST; dsDNA, one strand shown. Summed up: as §1

The next test addresses T10, ETV2 (Homo sapiens, UniProt O00321 1-342).
T10 sequence: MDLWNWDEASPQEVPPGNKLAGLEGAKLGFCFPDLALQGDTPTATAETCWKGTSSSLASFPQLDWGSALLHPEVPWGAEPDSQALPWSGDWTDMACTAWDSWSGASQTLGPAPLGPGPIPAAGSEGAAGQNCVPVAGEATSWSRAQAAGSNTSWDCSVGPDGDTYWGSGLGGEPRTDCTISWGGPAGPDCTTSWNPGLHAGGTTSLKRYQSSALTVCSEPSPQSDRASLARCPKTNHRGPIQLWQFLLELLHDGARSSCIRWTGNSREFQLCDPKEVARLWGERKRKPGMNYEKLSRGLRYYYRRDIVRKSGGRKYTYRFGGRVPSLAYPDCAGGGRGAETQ
The conditions noted are these: protein: recombinant; tags: N-terminal GST; dsDNA, one strand shown. The essentials: as §1

For the next test, the target named is T11, ELF3 (Homo sapiens, UniProt P78545 1-371).
T11 sequence: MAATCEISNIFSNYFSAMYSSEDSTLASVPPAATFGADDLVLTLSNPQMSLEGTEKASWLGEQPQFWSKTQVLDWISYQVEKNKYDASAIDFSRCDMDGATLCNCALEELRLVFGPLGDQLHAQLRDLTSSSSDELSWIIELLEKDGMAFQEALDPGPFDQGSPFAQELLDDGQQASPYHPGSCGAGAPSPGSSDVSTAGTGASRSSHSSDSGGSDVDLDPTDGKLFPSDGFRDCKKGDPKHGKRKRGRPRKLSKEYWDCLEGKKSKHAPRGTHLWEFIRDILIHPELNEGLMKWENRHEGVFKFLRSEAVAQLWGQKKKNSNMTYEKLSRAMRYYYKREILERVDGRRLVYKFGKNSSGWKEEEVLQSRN
The conditions noted are these: protein: recombinant; tags: N-terminal GST; dsDNA, one strand shown. Summed up: as §1

The next test has as its target ETV1 (Homo sapiens, UniProt P50549 1-477). The conditions noted are these: protein: recombinant; tags: N-terminal GST; dsDNA, one strand shown. The essentials: as §1

Chain of HSF1 (Q00613 whole entry): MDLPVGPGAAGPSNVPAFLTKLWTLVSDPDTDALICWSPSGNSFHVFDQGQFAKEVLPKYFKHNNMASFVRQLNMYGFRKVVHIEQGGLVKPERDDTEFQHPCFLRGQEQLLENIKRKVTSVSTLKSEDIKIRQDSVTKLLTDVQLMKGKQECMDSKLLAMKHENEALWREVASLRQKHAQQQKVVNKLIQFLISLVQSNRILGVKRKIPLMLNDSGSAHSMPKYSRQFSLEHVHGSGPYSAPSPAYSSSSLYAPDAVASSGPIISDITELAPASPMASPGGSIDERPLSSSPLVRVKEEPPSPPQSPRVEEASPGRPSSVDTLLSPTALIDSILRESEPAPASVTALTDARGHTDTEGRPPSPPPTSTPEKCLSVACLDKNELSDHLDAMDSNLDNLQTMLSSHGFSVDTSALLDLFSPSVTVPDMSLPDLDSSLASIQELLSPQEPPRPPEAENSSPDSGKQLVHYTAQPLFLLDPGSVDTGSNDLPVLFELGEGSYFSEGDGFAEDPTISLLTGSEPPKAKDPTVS
Chain of ELF4 (Q99607 whole entry): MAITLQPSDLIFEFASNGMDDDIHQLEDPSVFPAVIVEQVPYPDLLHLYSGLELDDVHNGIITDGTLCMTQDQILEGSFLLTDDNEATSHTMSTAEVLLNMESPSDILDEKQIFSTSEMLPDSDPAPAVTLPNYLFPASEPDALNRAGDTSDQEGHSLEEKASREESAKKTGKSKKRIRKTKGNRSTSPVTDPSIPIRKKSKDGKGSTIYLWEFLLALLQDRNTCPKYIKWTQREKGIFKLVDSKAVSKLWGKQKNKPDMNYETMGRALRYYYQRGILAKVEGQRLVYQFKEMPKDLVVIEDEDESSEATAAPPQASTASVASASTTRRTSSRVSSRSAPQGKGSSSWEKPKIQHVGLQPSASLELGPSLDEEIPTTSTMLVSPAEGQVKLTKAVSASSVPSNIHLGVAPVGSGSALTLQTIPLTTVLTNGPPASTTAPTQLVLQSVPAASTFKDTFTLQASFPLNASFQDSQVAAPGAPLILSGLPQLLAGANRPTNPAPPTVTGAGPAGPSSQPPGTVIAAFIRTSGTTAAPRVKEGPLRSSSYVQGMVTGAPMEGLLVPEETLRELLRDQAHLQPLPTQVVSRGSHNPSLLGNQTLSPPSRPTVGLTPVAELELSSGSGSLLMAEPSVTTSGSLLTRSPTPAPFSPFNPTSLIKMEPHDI
Chain of ELF1 (P32519 whole entry): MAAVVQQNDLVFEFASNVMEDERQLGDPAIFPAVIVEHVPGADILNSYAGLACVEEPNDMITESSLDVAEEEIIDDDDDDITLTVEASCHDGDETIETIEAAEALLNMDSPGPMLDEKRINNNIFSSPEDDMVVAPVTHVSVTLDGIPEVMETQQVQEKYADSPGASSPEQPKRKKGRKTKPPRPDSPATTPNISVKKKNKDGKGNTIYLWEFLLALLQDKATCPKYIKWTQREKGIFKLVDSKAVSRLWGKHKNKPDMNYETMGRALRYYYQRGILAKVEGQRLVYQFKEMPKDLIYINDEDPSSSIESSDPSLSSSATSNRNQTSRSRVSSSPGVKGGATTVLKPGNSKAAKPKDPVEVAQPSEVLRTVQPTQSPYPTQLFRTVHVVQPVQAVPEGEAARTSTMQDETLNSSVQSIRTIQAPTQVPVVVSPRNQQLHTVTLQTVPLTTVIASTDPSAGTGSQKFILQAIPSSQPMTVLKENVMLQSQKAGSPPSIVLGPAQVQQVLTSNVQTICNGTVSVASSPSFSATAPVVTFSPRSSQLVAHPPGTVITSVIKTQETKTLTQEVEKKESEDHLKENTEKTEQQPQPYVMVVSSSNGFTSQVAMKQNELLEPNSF
Chain of ETV5 (P41161 whole entry): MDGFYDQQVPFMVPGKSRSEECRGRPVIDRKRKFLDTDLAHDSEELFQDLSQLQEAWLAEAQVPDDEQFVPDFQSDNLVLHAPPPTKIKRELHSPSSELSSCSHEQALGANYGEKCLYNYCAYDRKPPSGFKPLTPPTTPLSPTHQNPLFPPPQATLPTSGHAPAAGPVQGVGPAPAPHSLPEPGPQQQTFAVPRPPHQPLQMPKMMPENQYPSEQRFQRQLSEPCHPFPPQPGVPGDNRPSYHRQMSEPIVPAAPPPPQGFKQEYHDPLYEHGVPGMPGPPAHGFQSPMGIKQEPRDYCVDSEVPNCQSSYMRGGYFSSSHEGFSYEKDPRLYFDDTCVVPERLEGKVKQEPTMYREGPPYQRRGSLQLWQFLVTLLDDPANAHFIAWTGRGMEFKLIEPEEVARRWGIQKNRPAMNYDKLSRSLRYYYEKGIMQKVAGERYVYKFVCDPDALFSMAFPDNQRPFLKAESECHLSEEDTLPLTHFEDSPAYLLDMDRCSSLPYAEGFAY
Chain of SPIB (Q01892 whole entry): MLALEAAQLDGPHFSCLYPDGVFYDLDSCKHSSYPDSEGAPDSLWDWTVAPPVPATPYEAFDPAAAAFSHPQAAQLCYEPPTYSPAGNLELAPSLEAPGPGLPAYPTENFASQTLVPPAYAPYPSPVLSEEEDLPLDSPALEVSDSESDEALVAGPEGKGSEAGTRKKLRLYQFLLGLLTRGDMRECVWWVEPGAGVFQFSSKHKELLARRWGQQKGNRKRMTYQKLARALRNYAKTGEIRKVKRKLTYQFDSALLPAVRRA
Chain of ETV1 (P50549 whole entry): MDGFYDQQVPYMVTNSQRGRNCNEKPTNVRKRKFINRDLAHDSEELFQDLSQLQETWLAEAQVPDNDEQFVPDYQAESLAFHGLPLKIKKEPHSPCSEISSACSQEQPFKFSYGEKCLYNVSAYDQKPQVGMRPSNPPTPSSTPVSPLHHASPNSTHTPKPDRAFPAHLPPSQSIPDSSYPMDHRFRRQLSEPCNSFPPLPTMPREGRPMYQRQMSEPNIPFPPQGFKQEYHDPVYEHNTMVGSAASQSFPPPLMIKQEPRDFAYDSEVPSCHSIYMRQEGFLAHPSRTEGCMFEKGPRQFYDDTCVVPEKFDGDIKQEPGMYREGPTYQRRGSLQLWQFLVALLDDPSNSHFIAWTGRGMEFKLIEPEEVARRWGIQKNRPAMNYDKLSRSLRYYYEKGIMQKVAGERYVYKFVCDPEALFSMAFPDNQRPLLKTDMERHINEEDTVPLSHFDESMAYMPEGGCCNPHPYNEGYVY

As to TGCCGC, the binding signal with FLI1 is 1.33 fold enrichment (6-mer frequency, TF over GST control); with ELK1, 1.3 fold enrichment (6-mer frequency, TF over GST control); in the test with GABPA, 1.33 fold enrichment (6-mer frequency, TF over GST control); in the test with ERG, 1.24 fold enrichment (6-mer frequency, TF over GST control); with ELF1, 1.28 fold enrichment (6-mer frequency, TF over GST control); with EHF it was 1.28 fold enrichment (6-mer frequency, TF over GST control). In addition, the binding signal is 1.37 fold enrichment (6-mer frequency, TF over GST control) with SPI1; 1.36 fold enrichment (6-mer frequency, TF over GST control) in the test with SPIB; 1.26 fold enrichment (6-mer frequency, TF over GST control) with ELK3; 1.27 fold enrichment (6-mer frequency, TF over GST control) with FEV; 1.23 fold enrichment (6-mer frequency, TF over GST control) in the test with ETV5; 1.03 fold enrichment (6-mer frequency, TF over GST control) with HSF1. Besides, the binding signal with SPIC was 1.15 fold enrichment (6-mer frequency, TF over GST control); with ELF4 it was 1.35 fold enrichment (6-mer frequency, TF over GST control); with ELK4, 1.23 fold enrichment (6-mer frequency, TF over GST control); with ETV2, 1.06 fold enrichment (6-mer frequency, TF over GST control); with ELF3, 1.07 fold enrichment (6-mer frequency, TF over GST control); with ETV1 it was 1.3 fold enrichment (6-mer frequency, TF over GST control).
